Assay outcomes (PubChem)
RORg inh – ROR gamma (mouse) transcription inhibition; Drosophila S2 Gal4-RORgamma UAS-luciferase reporter, 20 h; P51450; hit rate 5.4% among 310,000; Potency, µM (highest dose often 53.6 µM), inactives show at the highest dose activity change, negative = inhibition, actives largely listed as inhibitors; also: potency is read from the fitted curve at half-maximal effect; nearly all actives have a fitted effect of over 60% in size
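In this cell-based reporter format, copper sulfate (700 uM final) drives Gal4–ROR gamma fusion expression from a metallothionein promoter in Drosophila Schneider cells; compounds preincubated 1 hr, reporter read after 20 hr at ambient temperature.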
B2AR arrestin – recruits beta-arrestin to the human beta2-adrenergic receptor; P07550; beta-arrestin recruitment to beta2AR, cell-based reporter; Potency, µM (highest dose often 46.1 µM), for inactives: at the top dose activation, actives largely listed as activators; hit rate 0.02% among 330,000; AID 492947;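 also: potency is read from the fitted curve at half-maximal effect; 0% = DMSO controls and full agonism = EC100 isoproterenol or metaproterenol; nearly all actives have a fitted effect of over 65% in size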
Target sequence (P07550 whole entry, looked up): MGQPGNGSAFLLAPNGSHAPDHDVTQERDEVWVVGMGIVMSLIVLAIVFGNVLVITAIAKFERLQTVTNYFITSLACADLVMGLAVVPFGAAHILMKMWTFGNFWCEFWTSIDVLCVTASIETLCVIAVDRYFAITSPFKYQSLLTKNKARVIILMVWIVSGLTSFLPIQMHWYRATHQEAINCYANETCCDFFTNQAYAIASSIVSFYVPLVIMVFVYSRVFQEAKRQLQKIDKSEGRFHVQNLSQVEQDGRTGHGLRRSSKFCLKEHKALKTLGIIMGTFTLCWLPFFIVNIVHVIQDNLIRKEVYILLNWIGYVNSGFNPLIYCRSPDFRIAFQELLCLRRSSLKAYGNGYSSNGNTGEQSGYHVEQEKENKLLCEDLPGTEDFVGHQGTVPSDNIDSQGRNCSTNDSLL
Gal4-VP16 FLuc – inhibits Gal4-VP16 luciferase reporter, ROR gamma counter-screen | Drosophila S2 Gal4-VP16 UAS-luciferase, luminescence, 20 h | Potency, µM (series often up to 53.6 µM), for inactives: at the top dose activity, negative = inhibition, most hits filed as inhibitors | hit rate 3.5% among 310,000 | AID 2546;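 also: Gal4-VP16 expression switched on by copper sulfate through the metallothionein promoter; potency is read from the fitted curve at half-maximal effect; nearly all actives have a fitted effect of over 50% in size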
ELG1 DNA repair – inhibitors of ELG1-dependent DNA repair in HEK293T cells; HEK293T ELG1-luciferase reporter, luminescence, 16 h; DNA damage induced by 5-fluorouridine; hit rate 2.3% among 330,000; Potency, µM (top dose mostly 46.1 µM), for inactives: top-dose activity change, negative = inhibition, hits mostly inhibitors; also: potency is read from the fitted curve at half-maximal effect; nearly all actives have a fitted effect of over 55% in size
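5-Fluorouridine DNA damage + compound/DMSO, 2,000 cells/well, 16 h, 37 °C/5% CO2. ONE-Glo, 30 min RT, luminescence. Readout = decrease in reporter signal.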
TSHR antag – antagonists of human thyroid stimulating hormone receptor; P16473; TSHR-expressing cells, TSH-stimulated cAMP HTRF, 2 h; hits give low values; activity change, negative = inhibition, % at 11.5 µM; hit rate 0.2% among 330,000;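 active = activity change below a set negative limit, meaning inhibition stronger than a set level, cut at about -70% in these data; inconclusive = activity change between two set negative limits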
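Inhibition of cAMP made by TSHR-expressing cells under TSH stimulation (4nM final, EC80; 2 h, 37 deg C) is quantified with a one-step lysis HTRF kit, anti-cAMP cryptate versus cAMP-d2.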
An asterisk follows results filed as active; ? = inconclusive; nt = not tested or not shown; [ ] = another dose, or the depositor's remark. Most compounds without a hit are left out; they make up all but 7.5% or so of the library. Unless noted, calls follow the shape of the dose curve; as a rule, active = well fitted curve in the direction sought with a large enough effect; inconclusive = small, poorly fitted or top-dose-only effect, or another doubt; inactive = no such curve, though single readings can be large; an effect the other way counts as inactive or inconclusive. Unless noted, % is scaled to controls: 0 for no effect and ±100 for the full control effect.

SMILES	RORg inh	B2AR arrestin	Gal4-VP16 FLuc	ELG1 DNA repair	TSHR antag
COc1ccc(S(=O)(=O)CCc2nnc(NC(=O)c3ccc(F)cc3)s2)cc1	-13.9%	0.1%	-1.7%	8.8%	-5.8
Cc1cc(=O)oc2cc(OCC(=O)NC3CCCC3)ccc12	0.2%	-0.2%	-1.1%	?	0.5
CCOc1ccc(Cl)cc1S(=O)(=O)NCc1ccccn1	?	0.4%	?	-5.2%	-2.5
Cc1ccc(C(C[N+](=O)[O-])c2c(N)n(C)c(=O)n(C)c2=O)cc1 (centres undefined)	12.6µM*	-0.3%	?	-7.5%	4.2
Cc1ccc(-c2nc(CS(=O)CC(=O)NC(C)CCc3ccccc3)c(C)o2)cc1 (centres undefined)	-29.5%	0.5%	?	-23.8%	-12.8
O=C(Nc1ccccc1)N1CCn2c1nc1ccccc12	30.2%	0.0%	0.2%	13.0%	12.0
CCn1c(N2CCN(Cc3ccc([N+](=O)[O-])cc3)CC2)nc2ccccc21	-17.1%	-0.3%	4.2%	?	12.3
C#CCCCCCCCCCCCC(O)CC(O)COC(C)=O (centres undefined)	-18.6%	nt	-17.9%	nt	nt
O=C(c1ccncc1)N1CCC2(CC1)CN(c1ncccn1)C2	-6.4%	nt	-5.4%	nt	nt
COc1cccc(Nc2ccc(Nc3cccc(OC)c3)nn2)c1	11.2µM*	-0.3%	-25.5%	-18.6%	-5.6
O=C(NNc1nc2c(F)cccc2s1)C1COc2ccccc2O1 (centres undefined)	1.9%	0.5%	-1.5%	0.0%	18.1
O=C(O)c1cccc(NC(=S)NC(=O)c2ccc3ccccc3c2)c1	10µM*	0.0%	7.08µM*	?	-19.3
COc1ccc(CC(=O)N2N=C(C)CC2(O)C(F)(F)F)cc1OC (centres undefined)	?	0.1%	?	8.4%	-1.3
CC1=NN(c2ccccc2)C(=O)/C1=C\c1sccc1C	?	0.0%	3.2%	?	10.9
CCOC(=O)c1c(NC(=O)C2C3C=CC(C3)C2C(=O)O)sc2c1CCC(C)C2 (centres undefined)	6.2%	0.2%	-4.1%	-3.8%	-12.2
Fc1ccc(C2CC(c3cccs3)=NN2C(=S)Nc2ccccc2)cc1 (centres undefined)	7.94µM*	-0.1%	-10.5%	13.2%	9.6
O=C1c2ccccc2NC(c2ccc(Cl)cc2Cl)N1Cc1ccccc1 (centres undefined)	16.5%	0.1%	-10.7%	?	-25.5
CCc1ccc(NC(=O)Nc2ccsc2C(=O)OC)cc1	8.91µM*	-0.7%	?	?	-8.3
COc1ccc2[nH]c(C)c(CCNC(=S)Nc3cccc(C)c3C)c2c1	7.08µM*	-0.3%	?	?	-4.2
N#CCSc1nc2ccccc2c2nc3ccccc3n12	-5.0%	-0.5%	3.5%	20.6µM*	3.4
COC(=O)c1cn(-c2ccccc2)nc1-c1ccc(OC)c(OC)c1	10.8%	-0.1%	-9.7%	?	0.0
Cc1oc(-c2ccc(Cl)cc2)nc1CS(=O)CC(=O)NCc1ccc2c(c1)OCO2 (centres undefined)	-29.5%	0.1%	-4.8%	?	-13.0
CCCn1nnc(NC(=O)c2ccc(-c3ccccc3)cc2)n1	-2.3%	-0.1%	28.3%	?	-2.4
CCCC(=O)NC(=S)Nc1ccccc1C(F)(F)F	7.94µM*	nt	?	nt	nt
CC(=O)C1=C(C)NC(SCC(=O)c2ccc(Cl)cc2)=C(C#N)C1CC(C)C (centres undefined)	11.2µM*	0.3%	?	-4.6%	7.2
SMILES	RORg inh	B2AR arrestin	Gal4-VP16 FLuc	ELG1 DNA repair	TSHR antag
COc1ccc(-c2c[n+]3c(n2-c2ccccc2)SCC3)cc1	20.7%	-0.6%	-16.1%	?	-3.0
CCCCN(C)C(=S)Nc1ccc(Oc2ccccc2)cc1	11.2µM*	-1.0%	?	6.9%	-11.4
COc1ccc(C(=O)c2c(C)c3ccccc3n2CC(O)CNC(C)C)cc1 (centres undefined)	7.94µM*	4.6%	20µM*	-23.8%	28.5
CC1(C)Cc2nc3sc4c(SCC(=O)O)ncnc4c3cc2CO1	8.91µM*	-0.2%	14.1µM*	?	-11.3
O=C(Nc1ccccc1)N1CC2(CCN(C(=O)c3cccc(F)c3)CC2)C1	-22.7%	nt	-1.5%	nt	nt
COc1ccc(OC)c(CNC(=O)C2CCC(=O)N(CCCN3CCCC3=O)C2)c1 (centres undefined)	1.3%	-0.1%	3.1%	10.9%	14.3
Fc1ccc(CCNC(=S)Nc2ccc(F)cc2)cc1	1µM*	5.3%	0.891µM*	?	-16.6
CCOC(=O)N1CCC(NC(=O)CCc2nc(-c3ccc(C)cc3)no2)CC1	20.2%	-0.8%	-10.3%	13µM*	29.1
Cn1c(=O)c(-c2cccs2)nc2cnc(OCc3ccccc3)nc21	-1.8%	nt	3.4%	nt	nt
CC(C)C[C@H](NC(=O)[C@H](CCCCN)NC(=O)CNC(=O)[C@H](CC(C)C)NC(=O)[C@@H](N)C(C)C)C(=O)N[C@@H](CO)C(=O)N[C@@H](CCC(N)=O)C(=O)N[C@@H](CCC(=O)O)C(=O)N[C@@H](CC(C)C)C(=O)N[C@@H](Cc1cnc[nH]1)C(=O)N[C@@H](CCCCN)C(=O)N[C@@H](CC(C)C)C(=O)N[C@@H](CCC(N)=O)C(=O)N[C@H](C(=O)N[C@@H](Cc1ccc(O)cc1)C(=O)N1CCC[C@H]1C(=O)N[C@@H](CCCNC(=N)N)C(=O)N[C@H](C(=O)N[C@@H](CC(N)=O)C(=O)N[C@H](C(=O)NCC(=O)N[C@@H](CO)C(=O)NCC(=O)N[C@H](C(=O)N1CCC[C@H]1C(N)=O)[C@@H](C)O)[C@@H](C)O)[C@@H](C)O)[C@@H](C)O	17.9%	nt	-1.1%	nt	nt
O=C(CSCc1ccccc1Cl)NNC(=S)Nc1ccccc1	15.8µM*	0.2%	-6.9%	13.4%	13.9
C=CCn1c(CSc2ccc(C)cc2)n[nH]c1=S	3.98µM*	9.3%	14.1µM*	16.4%	4.2
Cc1ccc(N)cc1O	-4.5%	0.2%	14.2%	?	-4.8
CC(=O)N1CCOc2cc(S(=O)(=O)NCc3ccccc3Cl)c(Cl)cc21	nt	-0.6%	nt	nt	-18.8
COc1ccccc1/C=N/NC(=O)CSc1ccc2ccccc2n1	-26.9%	-0.5%	0.0%	0.4%	1.3
C[C@@H](NC(=O)c1nc[nH]c1C(=O)N[C@@H](Cc1ccccc1)C(=O)OCc1ccccc1)c1ccccc1	5.62µM*	-0.9%	7.08µM*	-7.8%	-7.8
Cc1cnc(C(=O)Nc2nccs2)cn1	3.55µM*	-0.7%	11.2µM*	?	8.4
O=c1[nH]c(=O)n(-c2cc(Br)c(O)c(Br)c2)cc1Br	14.8%	-0.7%	0.6%	-25.7%	-2.3
O=C(N/N=C/c1ccc(-c2ccc([N+](=O)[O-])cc2)o1)c1cccnc1	11.2µM*	-0.5%	-0.4%	8.4%	-7.1
CN1CCN(c2ncc3nc(-c4cc(F)cc(F)c4)c(=O)n(-c4ccccc4)c3n2)CC1	-3.2%	nt	5.5%	nt	nt
O=C(Nc1ccc(Cl)cc1)c1ccc(CN2CCc3ccccc3C2)cc1	?	-0.4%	?	?	-26.0
Cn1c(/C(C#N)=C(\O)CN2CCN(Cc3ccccc3)CC2)nc2ccccc21	5.62µM*	-0.5%	22.4µM*	-11.1%	4.1
C[C@H]1C(=O)N(S(=O)(=O)c2ccccc2[N+](=O)[O-])[C@H]1c1ccc(-c2ccccc2)cc1	0.2%	nt	9.4%	nt	nt
C=CCC1CCC/C(=N\NS(=O)(=O)c2ccc(C)cc2)C1 (centres undefined)	-32.6%	0.5%	13.9%	11.4%	-1.3
CSc1nc(N)c2ncn([C@@H]3O[C@H](COP(=O)(O)OP(=O)(O)O)C(O)[C@H]3O)c2n1 (some centres undefined)	nt	nt	nt	nt	28.9
CCN(C(=S)Nc1cc(S(=O)(=O)N2CCOCC2)ccc1Cl)c1cccc2ccccc12	?	-1.3%	22.4µM*	2.5%	19.0
Cc1ccc(S(=O)(=O)N2[C@@H](c3ccccc3F)C(C(=O)O)=CC[C@H]2c2ccc(Cl)c(Cl)c2)cc1	nt	-0.1%	nt	0.5%	-92.2*
C=CCn1c(COc2ccc(Cl)cc2)nnc1SCC(=O)NCC(=O)OCC	11.2µM*	0.4%	?	3.5%	6.1
O=C(NCCCN1CCCC1=O)c1cc(-c2ccc(F)cc2)nc2ccccc12	nt	0.0%	nt	18.3µM*	-7.1
